# Assay outcomes deposited in PubChem BioAssay by Center for Chemical Genomics, University of Michigan.
# Dicer inh: inhibitors of Dicer pre-microRNA processing, primary screen, biochemical, cat-ELCCA, chemiluminescence; Endoribonuclease Dicer (Homo sapiens), Q9UPY3; cat-ELCCA pre-miR-21 Dicer processing; hits give high values; z-score at 25 µM; 6% of 47,000 active; AID 1347074, 2019; in the data active means z-score above about 3, passing the limit was not always enough;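 further: plate controls were vehicle for no effect and no enzyme for full effect; higher signal means more uncleaved substrate so more Dicer inhibition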
# An asterisk follows results filed as active. The sample as a whole holds a higher share of hits than the screen did.
SMILES,Dicer inh
O=C(CN1C2=NCCN2c2ccccc21)c1ccc(Cl)cc1,0
O=C(CC1(O)C(=O)Nc2ccccc21)c1cc(O)ccc1O (centres undefined),-0.31
COc1ccc(NC(=O)Nc2c(C)noc2-c2ccccc2)cc1,1.5
C/C(=N/OC(=O)Nc1ccccc1Cl)C1CC1,-1.4
Cn1c(-c2ccc(F)cc2)cnc1NCc1ccccc1F,1.6
CN(C)c1ccc(NC(=O)c2ncn[nH]2)cc1,0.51
Cc1ccc(C2CC(C(F)(F)F)n3ncc(C(=O)N4CCCCC4)c3N2)cc1 (centres undefined),3*
COC(=O)c1ccccc1NC(=O)/C(C#N)=C\c1cc(Cl)cc(Cl)c1,-1.8
COc1ccc(-c2nc(-c3ccccn3)no2)cc1OC,1.2
N#Cc1ccccc1NC(=O)C1CCCCC1,-1.2
COC(=O)c1ccccc1N1CC(C(=O)O)CC1=O (centres undefined),2.3
Nc1ccc2nc(CCCc3nc4ccccc4s3)[nH]c2c1,-1.4
CC1(C)Cc2c(c(N3CCCC3)nc3sc4c(N5CCOCC5)ncnc4c23)CO1,-0.03
CSc1nnc2c(n1)OC(c1ccccc1)Nc1ccc(Br)cc1-2 (centres undefined),0.93
CC(=O)c1ccc(C#N)c(SCC(=O)c2ccccc2)n1,0.91
CCOc1ccc2nc(NC(=O)Nc3ccc(F)cc3)sc2c1,-1.3
O=C(Nc1ccc(Oc2ccc(Cl)cc2C2CCCCC2)nc1)C1CCCCC1,-1.2
CCOC(=O)N1CCC(N2CCCC(C(=O)N3CCCC3)C2)CC1 (centres undefined),0.17
COc1ccc(-c2cc(OC(=O)c3cccs3)c3c(C)oc(C)c3c(=O)c2)cc1,4.3*
O=C(CSc1nc2ccccc2s1)N1CCOCC1,1
CCCn1c(NCc2ccccn2)nc2ccccc21,1.7
CCC1CCCCN1S(=O)(=O)c1ccc(NC2=NS(=O)(=O)c3ccccc32)cc1 (centres undefined),-1.2
CCOC(=O)c1ccc2[nH]c(C(=O)OCC)c(CCC(=O)O)c2c1,0.49
Cn1cc(C(/C=C/c2ccc([N+](=O)[O-])o2)c2cn(C)c3ccccc23)c2ccccc21,1.7
Clc1ccc(-c2noc(CSc3nc4ccccc4[nH]3)n2)cc1,1
SMILES,Dicer inh
CC(C)(C)c1cc2nc(C(F)(F)F)cc(NNC(=O)Nc3ccccc3)n2n1,0.68
COc1ccc(S(=O)(=O)O/N=C(\C)c2ccc(F)c(F)c2)cc1OC,-0.66
CCOC(=O)CSc1nc(C)c2cc(C)c(C)cc2n1,2.4
Cc1c(C)c(C)c(S(=O)(=O)Oc2ccc([N+](=O)[O-])cc2)c(C)c1C,4.7*
CCCSc1nnc(/N=C/N(C)C)s1,2.4
O=c1cc(-c2ccccc2)nc2cc(-c3cccs3)[nH]n12,3.1*
Cc1nn(C)cc1CNC(=O)c1cnn2c1NC(c1ccc(Br)cc1)CC2C(F)(F)F (centres undefined),0.99
C=CCOc1cccc(C(Nc2ccccn2)c2ccc3cccnc3c2O)c1 (centres undefined),7.3
COc1ccccc1-n1c(SCC(N)=O)nc2c(c1=O)C1(CCCCC1)Cc1ccccc1-2,3.2*
CCCCCCNC(=O)NC(Cc1ccccc1)C(=O)OCC (centres undefined),-0.79
Cc1ccc(C=C2C(=O)OC(C)(C)OC2=O)o1,-0.86
C#CC(CC)(CC)NC(=O)NC(=O)c1ccccc1Cl,-0.91
O=C(Cn1c(=O)oc2ccccc21)Nc1nnc(SCc2ccccc2)s1,3*
Cc1nnc(Nc2cccc(Cl)c2C)s1,3.4*
c1ccc(-c2ccc(-c3cnc(-c4ccncc4)s3)cc2)cc1,3.1*
c1ccc(-c2nc(NCCN3CCOCC3)c3ccccc3n2)cc1,3.3*
O=C(Cn1nnc(-c2cc(Cl)cc(Cl)c2)n1)c1ccc(Cl)cc1,1.8
Cc1ccc(-c2nnc(N3CCOCC3)c3ccccc23)cc1C,2
N#CC1(Nc2cccc(C(F)(F)F)c2)CCCCCC1,-0.36
CCCCOc1ccc(S(=O)(=O)n2cnc(C)c2)cc1,-1.1
COC(=O)c1ccc(-c2cccs2)nc1C,-0.08
Cc1onc(-c2ccccc2)c1CNC(=O)NC1CCN(C(=O)OCc2ccccc2)CC1,-4.6
Cn1c(=O)c2c(nc(Cl)n2Cc2ccccc2)n(C)c1=O,-3.9
COc1ccc(C(=O)c2ccccc2O)c(O)c1,6.3
O=C1CC(N2CCN(c3ccccc3)CC2)C=C1Nc1ccc(Cl)cc1 (centres undefined),1.9
SMILES,Dicer inh
O=C(COc1ccccc1)N(Cc1cccs1)C1CCS(=O)(=O)C1 (centres undefined),3.1*
CCOC(=O)c1c(C)n(-c2ccccc2)c2ccc(OC(=O)c3cccnc3SCC)cc12,-0.1
CSc1n[nH]c(=O)n1-c1ccc2c(c1)OCCO2,-0.8
O=C(CCC(=O)OCC(=O)c1cccs1)Nc1cccc2cccnc12,4.3*
O=C(CCc1ccccc1)Nc1nc2n(n1)C(c1ccc(F)cc1)C=C(c1ccccc1)N2 (centres undefined),1.1
CS(=O)(=O)/C(C#N)=N/Nc1ccc(OC(F)(F)F)cc1,-1.1
N#Cc1cnc(N(Cc2ccccc2)Cc2ccccc2)nc1N,0.67
Cc1ccc(S(=O)(=O)Oc2cc(C)ccc2C)cc1,-0.61
CCOC(=N)c1cccc(C(F)(F)F)c1,0.87
CC(C)c1ccc(COC(=O)Nc2ccc(CSc3ccc(Cl)cc3)o2)cc1,-0.99
O=c1[nH]c2ccccc2c(=O)n1CCSc1ccccc1,-0.98
Cc1ncc(CCCCN(C)C)c2c1[nH]c1ccccc12,7.7*
COCCOC(=O)C1=C(C)NC2=C(C(=O)CCC2)C1c1ccc(C)s1 (centres undefined),1
C=CCSc1nc2c(c(=O)n1C)C1(CCCC1)Cc1ccccc1-2,1.4
Clc1cc(Cl)cc(C=NCc2ccccc2)c1,-0.74
O=C(COc1ccc(Cl)cc1)Nc1c[nH]c(=O)[nH]c1=O,4.1*
CC(CC(=O)O/N=C(\N)c1ccc(C(F)(F)F)cc1)S(=O)(=O)c1ccc(Cl)cc1 (centres undefined),-2
O=C(CSC(=S)NNc1ccccc1)c1ccc(Cl)cc1,3.1*
CC(C)(C)OC(=O)NC(CSCc1ccccc1)C(N)=O (centres undefined),-0.41
CCN(C(=Nc1ccc(Cl)cc1)SC)c1ccccc1,3.4*
Cc1ccc(C2Nn3c(nnc3-c3ccccc3)SC2C(=O)N2CCOCC2)cc1 (centres undefined),-0.66
CC(=O)c1sc2sc(C(=O)O)c(C)c2c1C,-1.5
O=C(NC(=S)NCC1CC1)c1ccccc1,-0.16
Cc1cccn2cc(-c3cccc(S(=O)(=O)N4CCOCC4)c3)nc12,0.78
FC(F)(F)c1ccc(NCn2nnc3cc(Cl)ccc32)cc1,6.5
CCCCNC(=O)O/N=C(\C)c1ccc2cc(OC)ccc2c1,-1.2
Clc1ccc(CSc2ncnc3sc4c(c23)CCCC4)c(Cl)c1,-0.72
